Source: ChEMBL document CHEMBL3988442, “University of Dundee, Small-Polar-MMV Screening Library” (2021)

How the values were obtained:
[1] = target: T1, Aspartate--tRNA(Asp/Asn) ligase (Mycobacterium tuberculosis (strain ATCC 25618 / H37Rv)) (UniProt P9WFW3); assay: Assay for Asp RNA synthetase-1 from Mycobacterium tuberculosis; assay type: functional; set-up: scale not given: direction of the effect not stated beside the values; details: 30 µM; note: in the data most compounds retested in dose-response had high values
T1 sequence (whole entry): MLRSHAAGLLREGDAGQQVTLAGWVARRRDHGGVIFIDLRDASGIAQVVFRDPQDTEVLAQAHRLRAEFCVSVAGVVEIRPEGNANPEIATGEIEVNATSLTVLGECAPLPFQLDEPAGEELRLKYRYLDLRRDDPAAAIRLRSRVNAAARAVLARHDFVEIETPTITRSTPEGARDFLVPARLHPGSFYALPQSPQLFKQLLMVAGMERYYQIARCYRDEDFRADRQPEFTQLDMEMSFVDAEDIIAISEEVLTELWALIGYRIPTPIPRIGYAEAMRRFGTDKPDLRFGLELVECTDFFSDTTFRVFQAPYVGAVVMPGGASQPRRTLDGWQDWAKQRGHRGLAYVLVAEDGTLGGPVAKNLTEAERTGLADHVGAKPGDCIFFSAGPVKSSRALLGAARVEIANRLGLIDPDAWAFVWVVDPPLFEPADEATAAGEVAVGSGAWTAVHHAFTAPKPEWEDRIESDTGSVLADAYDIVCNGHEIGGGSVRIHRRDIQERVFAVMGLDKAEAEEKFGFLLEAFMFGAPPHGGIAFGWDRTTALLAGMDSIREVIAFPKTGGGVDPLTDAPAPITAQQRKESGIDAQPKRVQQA

[2] = target: Shiga toxin 2 (Escherichia coli O157:H7) (UniProt P09385+P09386); assay: E. coli 0.157:H7 Shiga Toxin SOP - stx2 screening assay; assay type: functional; set-up: scale not given: direction of the effect not stated beside the values; details: 30 µM

Structure (SMILES): CC(O)CN1CCC(CNCc2c[nH]nc2C(C)(C)C)CC1 (stereo not drawn)
- Percent Effect [1]: 0.384%
- Percent Effect [2]: 14.9%

Structure (SMILES): CCC(CC)c1cc(CNC(=O)N2CCOCC2CC)on1 (stereo not drawn)
- Percent Effect [1]: -2.19%
- Percent Effect [2]: 9.7%

Structure (SMILES): CC(C)S(=O)(=O)NCC1CCCN(C(=O)c2cccnc2)C1 (stereo not drawn)
- Percent Effect [1]: -0.834%
- Percent Effect [2]: -4.9%

Structure (SMILES): N#Cc1ccc(OCCNc2cccc(C(=O)N3CCOCC3)c2)cc1
- Percent Effect [1]: 1.46%
- Percent Effect [2]: -43.4%

Structure (SMILES): Cc1nc(-c2ccc(Cl)s2)sc1C(=O)NCCS(N)(=O)=O
- Percent Effect [1]: -0.408%
- Percent Effect [2]: -17.2%

Structure (SMILES): CCCc1n[nH]c(C2CN(CCCOc3ccccc3)CCO2)n1 (stereo not drawn)
- Percent Effect [1]: 0.946%
- Percent Effect [2]: 5.54%

Structure (SMILES): CN1CCN(C(=O)c2cnc3c(cnn3C3CCCC3)c2)CC1
- Percent Effect [1]: -4%
- Percent Effect [2]: -2.45%

Structure (SMILES): COc1cc(C(=O)N2CCC(c3n[nH]c(C4CC4)n3)CC2)ccc1C
- Percent Effect [1]: -0.859%
- Percent Effect [2]: 3.06%

Structure (SMILES): CC(C)Nc1ccc2nc(C3CCN(C(C)C)CC3)nn2c1
- Percent Effect [1]: -0.549%
- Percent Effect [2]: -8.89%

Structure (SMILES): CC(NC(N)=O)C(=O)N1CCCN(Cc2nccn2C(C)C)CC1 (stereo not drawn)
- Percent Effect [1]: 0.509%
- Percent Effect [2]: 8.58%

Structure (SMILES): Cc1ncc2c(n1)CN(CC(=O)Nc1nncs1)CC2
- Percent Effect [1]: -3.23%
- Percent Effect [2]: -20.4%

Structure (SMILES): Cc1nc(CN2CCCN(CCOc3cccc(C#N)c3)CC2)no1
- Percent Effect [1]: 5.09%
- Percent Effect [2]: 19.3%

Structure (SMILES): N#Cc1cccc(S(=O)(=O)NC(=O)COc2ccc3c(c2)CCC3)c1
- Percent Effect [1]: -0.478%
- Percent Effect [2]: 8.82%

Structure (SMILES): CC(C)c1ncc2c(n1)CN(Cc1nc(-c3ccoc3)no1)CC2
- Percent Effect [1]: 3.7%
- Percent Effect [2]: -1.63%

Structure (SMILES): Cc1nn(C)c(N(C)C)c1CNCC(O)c1ccccc1 (stereo not drawn)
- Percent Effect [1]: -4.11%
- Percent Effect [2]: -17.5%

Structure (SMILES): O=C(c1ccco1)N1C[C@H]2CCCN(Cc3cccs3)[C@H]2C1
- Percent Effect [1]: 6.24%
- Percent Effect [2]: -1.93%

Structure (SMILES): Cc1cccc(C(=O)NC2CCN(c3cnn(C)c3)C2=O)n1 (stereo not drawn)
- Percent Effect [1]: 2.04%
- Percent Effect [2]: -29.9%

Structure (SMILES): O=C1CCCc2cc(-c3csc(CCN4CCOC4=O)n3)ccc2N1
- Percent Effect [1]: -6.83%
- Percent Effect [2]: -35.7%

Structure (SMILES): c1ccc(OC2CCCC2)c(CNC2CCc3ncnn3C2)c1 (stereo not drawn)
- Percent Effect [1]: -1.83%
- Percent Effect [2]: 9.47%
